According to PubChem BioAssay (NCI):
Compounds without any hit were thinned out: in the full panel of roughly 83,000, 20% have a hit.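 Results are percent growth after 48 hours of single-concentration exposure. 100 means growth as in untreated cells, lower positive values show inhibition; negative values down to -100 show cell death.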 The source made the active and inactive calls. Rule for the calls: active = growth percent below 10; inactive = the rest.

Columns and labels:
Assay in all cases: NCI-60 one-dose screen, 48 h (100 = growth as untreated, 0 = no growth, -100 = all killed)
HT29 colon = conditions: 10 µM unless noted
SNB-75 CNS = conditions: 10 µM unless noted
SNB-19 CNS = conditions: 10 µM unless noted
U251 CNS = conditions: 10 µM unless noted
PC-3 prostate = conditions: 10 µM unless noted
UACC-62 melanoma = conditions: 10 µM unless noted
LOX IMVI melanoma = conditions: 10 µM unless noted
SK-MEL-28 melanoma = conditions: 10 µM
SK-MEL-2 melanoma = conditions: 10 µM unless noted
SK-MEL-5 melanoma = conditions: 10 µM unless noted

Measured: growth

COc1ccccc1C(=O)/C=C/c1ccccc1
inactive: HT29 colon 56.6% | SNB-75 CNS 88.5% | SNB-19 CNS 82.8% | U251 CNS 43.8% | PC-3 prostate 75.3% | UACC-62 melanoma 85.2% | LOX IMVI melanoma 76.2% | SK-MEL-28 melanoma 105% | SK-MEL-2 melanoma 104%

COc1cc(C2C(C#N)=C(N)OC3=C2C(=O)c2ccccc2C3=O)cc(OC)c1OC (stereo not given)
inactive: HT29 colon 106% | SNB-19 CNS 34.2% | U251 CNS 17.9% | PC-3 prostate 19% | UACC-62 melanoma 25.9% | LOX IMVI melanoma 27.4% | SK-MEL-28 melanoma 58.1%
active: SNB-75 CNS 7.57% | SK-MEL-2 melanoma -2.31%

COc1cc2c(cc1OC)C(=O)C(CC1CCN(C(=O)Nc3ccc(C)cc3)CC1)C2 (stereo not given)
inactive: HT29 colon 107% | SNB-75 CNS 88.4% | SNB-19 CNS 95.2% | U251 CNS 106% | PC-3 prostate 88.6% | UACC-62 melanoma 79.9% | LOX IMVI melanoma 96.9% | SK-MEL-28 melanoma 99.1% | SK-MEL-2 melanoma 97.9%

O=C(Nc1ccc(F)cc1F)c1cc(I)ccc1O
active: SNB-75 CNS -2.44% | U251 CNS 4.06% | PC-3 prostate 5.01% | UACC-62 melanoma 9.89% | SK-MEL-2 melanoma -15.8%
inactive: HT29 colon 76.6% | SNB-19 CNS 16.8% | LOX IMVI melanoma 13.4% | SK-MEL-28 melanoma 23.8%

Cn1nc(C(F)(F)F)c(-c2ccc(Cl)c(C(F)(F)F)c2)c1-c1ccc(OCc2ccc(Cl)cc2)cc1O
active: U251 CNS 0.822% | PC-3 prostate 3.78% | LOX IMVI melanoma 5.24% | SK-MEL-2 melanoma 1.95%
inactive: HT29 colon 20.4% | SNB-75 CNS 47.7% | SNB-19 CNS 19.2% | UACC-62 melanoma 19.7% | SK-MEL-28 melanoma 31.2%

Cn1c2c(c(=O)[nH]c1=O)NC1=C(C(=O)c3ccccc31)C1(C=C(O)c3ccccc31)N2 (stereo not given)
inactive: HT29 colon 113% | SNB-75 CNS 92.1% | SNB-19 CNS 114% | U251 CNS 103% | SK-MEL-5 melanoma 111% | UACC-62 melanoma 116% | LOX IMVI melanoma 94.1% | SK-MEL-28 melanoma 148% | SK-MEL-2 melanoma 107%

O=c1c2cc(F)ccc2sc2c(NCCCNCCO)nc3ccc(Cl)cc3c12
active: HT29 colon -48.6%
inactive: SNB-75 CNS 46.1% | SNB-19 CNS 76.5% | U251 CNS 33% | PC-3 prostate 50.7% | UACC-62 melanoma 91.6% | LOX IMVI melanoma 14.6% | SK-MEL-28 melanoma 99.9% | SK-MEL-2 melanoma 105%

COc1cccc(C2=NN3C(C2)c2ccccc2OC3c2ccc(/C=C3\SC(=O)NC3=O)cc2)c1 (stereo not given)
inactive: HT29 colon 111% | SNB-75 CNS 95% | SNB-19 CNS 105% | U251 CNS 102% | SK-MEL-5 melanoma 91.8% | UACC-62 melanoma 104% | LOX IMVI melanoma 70.5% | SK-MEL-28 melanoma 104% | SK-MEL-2 melanoma 97.8%

O=C(Nc1ccc(Cl)cc1F)c1cc(I)ccc1O
inactive: HT29 colon 103% | SNB-75 CNS 16.5% | SNB-19 CNS 18.9% | PC-3 prostate 44% | LOX IMVI melanoma 19% | SK-MEL-28 melanoma 18.5%
active: U251 CNS 9.91% | UACC-62 melanoma -1.26% | SK-MEL-2 melanoma -19.3%

Cc1cc(OC(=O)c2ccc([N+](=O)[O-])cc2)nc2[nH]c(=O)sc12
inactive: HT29 colon 105% | SNB-75 CNS 90.6% | SNB-19 CNS 98.6% | U251 CNS 97.1% | SK-MEL-5 melanoma 100% | UACC-62 melanoma 102% | LOX IMVI melanoma 98.8% | SK-MEL-28 melanoma 109% | SK-MEL-2 melanoma 104%

Nc1ccc(C2c3ccccc3Oc3ccccc32)cc1
inactive: HT29 colon 99.3% | SNB-75 CNS 84.5% | SNB-19 CNS 105% | U251 CNS 93.3% | PC-3 prostate 90% | UACC-62 melanoma 94.8% | LOX IMVI melanoma 90.8% | SK-MEL-28 melanoma 114% | SK-MEL-2 melanoma 110%

CCOC(=O)c1c2c(n3cccc(Cl)c13)C(=O)c1ncccc1C2=O
inactive: HT29 colon 69.3% | SNB-75 CNS 78.2% | SNB-19 CNS 45.9% | U251 CNS 36% | PC-3 prostate 53% | UACC-62 melanoma 55.9% | LOX IMVI melanoma 27.3% | SK-MEL-28 melanoma 87.5% | SK-MEL-2 melanoma 103%

O=c1oc2ccc(I)cc2c(=O)n1-c1ccc(I)cc1F
active: SNB-75 CNS -22.6% | U251 CNS 1.81% | PC-3 prostate 3.97% | UACC-62 melanoma -28.6% | LOX IMVI melanoma 4.98% | SK-MEL-28 melanoma -4.19% | SK-MEL-2 melanoma -29.7%
inactive: HT29 colon 28.3% | SNB-19 CNS 21.2%

O=C1c2cc(I)ccc2Oc2cc([N+](=O)[O-])ccc2N1c1ccc(Cl)cc1F
inactive: HT29 colon 83.9% | SNB-75 CNS 75.4% | SNB-19 CNS 90.5% | U251 CNS 79.3% | PC-3 prostate 78.7% | UACC-62 melanoma 76.8% | LOX IMVI melanoma 86.7% | SK-MEL-28 melanoma 97.3% | SK-MEL-2 melanoma 85.4%

O=C(Nc1ccc(I)cc1F)c1cc(Br)ccc1O
inactive: HT29 colon 30.4% | SNB-19 CNS 19%
active: SNB-75 CNS -26.1% | U251 CNS -14.5% | PC-3 prostate 7.44% | UACC-62 melanoma -19.2% | LOX IMVI melanoma 6.07% | SK-MEL-28 melanoma -3.35% | SK-MEL-2 melanoma -26.5%

O=c1oc2ccc(Br)cc2c(=O)n1-c1ccc(Cl)cc1F
inactive: HT29 colon 20.2% | SNB-19 CNS 17.7%
active: SNB-75 CNS -26.9% | U251 CNS 3.56% | PC-3 prostate -7.82% | UACC-62 melanoma -28.5% | LOX IMVI melanoma 8.91% | SK-MEL-28 melanoma -0.768% | SK-MEL-2 melanoma -19.6%

COc1ccc(-c2nocc2-c2cccs2)cc1
inactive: HT29 colon 114% | SNB-75 CNS 89.4% | SNB-19 CNS 102% | U251 CNS 110% | PC-3 prostate 101% | UACC-62 melanoma 93.3% | LOX IMVI melanoma 108% | SK-MEL-28 melanoma 103% | SK-MEL-2 melanoma 103%

O=c1c(-c2nc3ccccc3[nH]2)cc2ccccc2n1Cc1cn(Cc2ccc(N3CCOCC3)cc2)nn1
inactive: HT29 colon 56.3% | SNB-19 CNS 48% | U251 CNS 64.3% | SK-MEL-5 melanoma 71.9% | UACC-62 melanoma 79.2% | LOX IMVI melanoma 78.7% | SK-MEL-28 melanoma 76.2% | SK-MEL-2 melanoma 86.9%
active: SNB-75 CNS 5.39%

O=c1c2cc(F)cc(Cl)c2sc2c(Cl)nc3ccccc3c12
inactive: HT29 colon 101% | SNB-75 CNS 84.6% | SNB-19 CNS 96.5% | U251 CNS 105% | PC-3 prostate 98.9% | UACC-62 melanoma 92.2% | LOX IMVI melanoma 80.9% | SK-MEL-28 melanoma 108% | SK-MEL-2 melanoma 108%

Cc1cccc(NC(=O)c2sc3nc4c(cc3c2N)CCCC4)c1C
active: HT29 colon 2.81%
inactive: SNB-75 CNS 10.8% | SNB-19 CNS 26.2% | U251 CNS 15.1% | PC-3 prostate 21.2% | UACC-62 melanoma 38.7% | LOX IMVI melanoma 42.3% | SK-MEL-28 melanoma 68.5% | SK-MEL-2 melanoma 49.1%

O=C(Nc1ccc(I)cc1F)c1cc(Cl)ccc1O
active: SNB-75 CNS -24.3% | U251 CNS 0.895% | PC-3 prostate 3.02% | UACC-62 melanoma -18.8% | LOX IMVI melanoma 0.0612% | SK-MEL-28 melanoma -4.2% | SK-MEL-2 melanoma -30.8%
inactive: HT29 colon 33.5% | SNB-19 CNS 18.6%

COc1ccc(-c2cn[nH]c2-c2cc(OC)c(OC)c(OC)c2)cc1OCc1ccccc1
inactive: HT29 colon 84.9% | SNB-19 CNS 41.1% | U251 CNS 12% | PC-3 prostate 22.4% | UACC-62 melanoma 21.8% | LOX IMVI melanoma 21.5% | SK-MEL-28 melanoma 48.5%
active: SNB-75 CNS 5.94% | SK-MEL-2 melanoma 2.98%

COc1ccc(-c2nc(-c3ccccn3)c(-c3ccccn3)n2CC(C)C)cc1OC1CCCC1
active: UACC-62 melanoma 9.71% | SK-MEL-2 melanoma -4.88%
inactive: HT29 colon 12.2% | SNB-75 CNS 20.5% | SNB-19 CNS 24.2% | U251 CNS 11.1% | SK-MEL-5 melanoma 15.5% | LOX IMVI melanoma 20.8% | SK-MEL-28 melanoma 35.9%

Cc1ccc(Cc2cnc(NC(=O)CN3C(=O)/C(=C\c4ccccc4)SC3=S)s2)cc1
inactive: HT29 colon 114% | SNB-75 CNS 94.4% | SNB-19 CNS 99.7% | U251 CNS 94.8% | SK-MEL-5 melanoma 102% | UACC-62 melanoma 98.4% | LOX IMVI melanoma 98.6% | SK-MEL-28 melanoma 106% | SK-MEL-2 melanoma 106%

COc1cc(C2C(C#N)=C(N)OC3=C2C(=O)c2ccccc2C3=O)cc(OC)c1O (stereo not given)
active: SNB-75 CNS 4.8%
inactive: HT29 colon 65.1% | SNB-19 CNS 37.3% | U251 CNS 19.9% | PC-3 prostate 18.9% | UACC-62 melanoma 36.9% | LOX IMVI melanoma 25.5% | SK-MEL-28 melanoma 66.4% | SK-MEL-2 melanoma 21.1%

CC(C)CCOc1ccc(-c2n[nH]c(C(F)(F)F)c2-c2cncc(C#N)c2)c(O)c1
inactive: HT29 colon 48.9% | SNB-75 CNS 30.1% | SNB-19 CNS 13.1% | UACC-62 melanoma 17.5% | SK-MEL-28 melanoma 33.7%
active: U251 CNS 2.85% | PC-3 prostate 1.74% | LOX IMVI melanoma 5.15% | SK-MEL-2 melanoma -13.8%

O=c1oc2ccc(F)cc2c(=O)n1-c1ccc(Br)cc1F
active: SNB-75 CNS -15.7% | U251 CNS 2.06% | PC-3 prostate -2.97% | UACC-62 melanoma -6.65% | SK-MEL-2 melanoma -30.2%
inactive: HT29 colon 32.6% | SNB-19 CNS 17.1% | LOX IMVI melanoma 13.5% | SK-MEL-28 melanoma 11.1%

CCn1c(Cc2ccccc2Nc2c(Cl)cccc2Cl)nnc1SCC(=O)NN1C(=O)/C(=C/c2cccc(OC)c2OC)SC1=S
inactive: HT29 colon 113% | SNB-75 CNS 87.3% | SNB-19 CNS 91.2% | U251 CNS 90.1% | SK-MEL-5 melanoma 97.1% | UACC-62 melanoma 96.6% | LOX IMVI melanoma 92% | SK-MEL-28 melanoma 104% | SK-MEL-2 melanoma 96.7%

COc1ccc(CCN2C(=O)CCSC2=S)cc1OC
inactive: HT29 colon 107% | SNB-75 CNS 84.7% | SNB-19 CNS 103% | U251 CNS 97.2% | SK-MEL-5 melanoma 94.6% | UACC-62 melanoma 94.6% | LOX IMVI melanoma 91.1% | SK-MEL-28 melanoma 98.2% | SK-MEL-2 melanoma 102%

COc1ccc(CCN2C(=O)CCSC2=S)cc1
active: LOX IMVI melanoma 8%
inactive: HT29 colon 18% | SNB-75 CNS 54.1% | SNB-19 CNS 84% | U251 CNS 92.2% | SK-MEL-5 melanoma 94.1% | UACC-62 melanoma 77.1% | SK-MEL-28 melanoma 77.7% | SK-MEL-2 melanoma 85.4%
